Screens as filed in PubChem.
PostGolgi ctrl: inhibits growth of the yeast control strain. efflux-deficient yeast background strain, growth absorbance A615, 16 h. 98,000 tested, 5% active. inhibition, % at 10 µM
CYP2C9 inh: blocks human cytochrome P450 2C9. P11712. CYP2C9 Supersomes, luciferin-H conversion, luminescence. inhibition, % at 5 µM. 96,000 tested, 20% active. AID 777;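 active = blocking of liver enzyme CYP2C9 beyond about 50% at 5 µM, limit read from the data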
Target sequence (P11712 whole entry, looked up): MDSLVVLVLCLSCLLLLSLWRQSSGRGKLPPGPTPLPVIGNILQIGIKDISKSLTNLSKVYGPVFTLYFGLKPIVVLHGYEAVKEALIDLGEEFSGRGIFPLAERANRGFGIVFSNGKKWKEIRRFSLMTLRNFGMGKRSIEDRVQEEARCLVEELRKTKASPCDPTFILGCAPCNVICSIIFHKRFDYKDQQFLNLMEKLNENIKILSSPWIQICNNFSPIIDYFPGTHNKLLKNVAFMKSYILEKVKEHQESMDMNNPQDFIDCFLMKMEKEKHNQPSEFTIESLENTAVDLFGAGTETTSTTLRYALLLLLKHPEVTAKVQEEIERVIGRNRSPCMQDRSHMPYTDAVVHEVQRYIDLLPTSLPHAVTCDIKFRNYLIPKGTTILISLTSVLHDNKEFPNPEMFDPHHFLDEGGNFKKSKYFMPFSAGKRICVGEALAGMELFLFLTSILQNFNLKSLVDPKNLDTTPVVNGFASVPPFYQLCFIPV
PostGolgi yeast: growth inhibition of a yeast mutant, post-Golgi transport screen. 98,000 tested, 0.9% active. inhibition, % at 10 µM. post-Golgi transport phenotypic cell assay. AID 739;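 note: yeast cells grown in 1536-well plates; yeast grown about 18 h at 30C before absorbance read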
CYP2C19 act: activators of human cytochrome P450 2C19 | 96,000 tested, under 10 active | AID 1025 | activation factor at 5 µM | recombinant CYP2C19, luciferin-H EGE luminescence; active compounds read high; 0 = fully inhibited enzyme, 1 = untreated enzyme | P33261;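 active = activation factor of at least 2 at 5 µM in the primary screen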
CYP2C9 activ: increases human cytochrome P450 2C9 activity; P11712; AID 1024; 96,000 tested, 1.4% active; activation factor at 5 µM; recombinant CYP2C9, luciferin-H conversion, luminescence; active compounds read high; factor 1 = untreated enzyme, 0 = blocked;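 active = activation factor of 2 or more for CYP2C9 at a 5 µM dose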
CYP2C19 inhib: inhibitors of human CYP2C19 | P33261 | CYP2C19 Supersomes, luciferin-H EGE luminescence, 30 min | inhibition, % at 5 µM | 96,000 tested, 21% active | AID 778;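 active = CYP2C19 inhibition above a set limit at 5 µM in the primary screen, cut at about 50% in these data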
Large screens that a line does not name were inactive. In the library only some 32% were active in any assay of this set; here they are far more common. Cut-off read from the data, not from the text of the source, unless noted: active = inhibition above about 30%; inactive = the rest.

COc1ccc(C(=O)c2cc3ccc(O)cc3oc2=O)cc1	CYP2C19 inhib 62.8
CCOc1ncccc1C(=O)OCC(=O)Nc1ncc(C(F)(F)F)cc1Cl	CYP2C19 inhib 62
Nn1c(SCC(=O)NCc2ccccc2)nnc1C1CC1	none
Cc1nn(Cc2ccc(C(=O)NC(C)(C)C)o2)c(C)c1Br	CYP2C19 inhib 50
COc1ccc(C2(C(=O)Nc3cc(C)on3)CCOCC2)cc1	none (no result: CYP2C9 inh, CYP2C19 act, CYP2C9 activ, CYP2C19 inhib)
c1ccc(-c2onc3c2CCCC3)cc1	CYP2C19 inhib 58
O=C(c1ccc(Br)o1)N1CCN(c2ccccc2F)CC1	CYP2C19 inhib 92
Cc1c(NC(=O)c2ccc3c(c2)OCO3)c(=O)n(-c2ccccc2)n1C	none
Cc1c(NC(=O)c2c(F)c(F)c(F)c(F)c2F)c(=O)n(-c2ccccc2)n1C	none
COc1ccc(NC(=O)c2cccc(OC(F)F)c2)cc1Cl	CYP2C19 inhib 68.6
O=C(COC(=O)c1cccnc1Nc1ccccc1F)NCCN1C(=O)CSC1=O	CYP2C19 inhib 84
COc1ccc(Cl)cc1NC(=O)c1cccnc1	CYP2C9 activ 2.6
CCCCCC(=O)Nc1c(-c2ccc(OC)cc2)c(=O)c2ccccc2n1C	none
Cc1ccc(NCc2nnc(SCC(=O)N(Cc3ccccc3)C(C)(C)C)o2)c(C)c1	none
COC(=O)Nc1nnc(Cc2ccc(Cl)cc2)s1	none
N#CC1=C(N)C(C#N)(C#N)C2(C(=O)Nc3ccccc32)C2CCCC=C12 (stereo not given)	CYP2C9 inh 55.3
COc1ccccc1N1CCN(C(c2cccs2)C(C)NS(=O)(=O)c2ccccc2)CC1 (stereo not given)	CYP2C9 inh 86, CYP2C19 inhib 72
Cc1nnc(SCC(=O)Nc2ccc(N3CCOCC3)cc2)o1	none
CCN(C#N)c1nc(N(C)C)nc(N(C)C)n1	none
Cc1ccc2oc(=O)n(CCCOc3ccccc3)c2c1	CYP2C19 inhib 94.1
CSc1nc2ccccc2c(=O)n1N	none
COc1cnc(-c2ccccn2)nc1Sc1cccc(Cl)c1	none
COc1cc2c(cc1OC)C(c1ccccc1O)N(C1CC(=O)N(c3ccccc3)C1=O)CC2 (stereo not given)	none
Cc1sc2ncnc(NCCc3ccc(S(N)(=O)=O)cc3)c2c1C	none
Cc1ccc(C2Nc3ccccc3C(=O)N2Cc2ccco2)cc1 (stereo not given)	CYP2C9 inh 86.2
O=C(NCCCn1ccnc1)c1cc(-c2ccc3c(c2)OCO3)on1	CYP2C19 inhib 65.6
COc1ccc(N2CCN(C(=O)CCNS(=O)(=O)c3ccc(Br)s3)CC2)cc1	CYP2C9 inh 90.8, PostGolgi yeast 84.3, CYP2C19 inhib 80.0
O=C(NCCCn1ccnc1)c1cnn2c1NC(c1ccccc1)CC2C(F)(F)F (stereo not given)	CYP2C9 inh 97, CYP2C19 inhib 85
Cc1ccc2nc(SCC(=O)NCc3cccs3)c(C#N)cc2c1	none
O=C(Nc1nnc(C2CC2)s1)c1cccc(S(=O)(=O)N2CC(c3ccccc3)CC2=O)c1 (stereo not given)	none
CCOC(=O)c1ccccc1NC(=O)COc1cc(=O)n(CC)c2ccccc12	CYP2C9 inh 81.3, CYP2C19 inhib 80.1
Cc1ccc(-n2nc(C)c3c2OC(N)=C(C#N)C3c2ccc(F)cc2)cc1 (stereo not given)	none
Cc1nc2ccc(C(=O)c3ccccc3)cc2[nH]1	none
CCOC(=O)Cn1nnnc1C(CC)N(Cc1cccs1)Cc1cc2ccc(OC)cc2[nH]c1=O (stereo not given)	CYP2C9 inh 91, CYP2C19 inhib 96
CN(C)c1ccc(/C=C/C(O)=C2/C(=O)N(C)C3(C)CC2c2ccccc2O3)cc1 (stereo not given)	none
COc1ccccc1NC(=O)CSc1nnc(Cc2ccccc2)o1	none
Cn1c(CNc2ccc(Cl)cc2)nnc1SCc1ccccc1	PostGolgi ctrl 96, CYP2C9 inh 57, PostGolgi yeast 105
CCCOc1ccc(C2c3c(oc4ccccc4c3=O)C(=O)N2CCCN2CCOCC2)cc1 (stereo not given)	CYP2C9 inh 78, CYP2C19 inhib 54
Cc1ccc(-c2nc(CS(=O)CC(=O)NCCCN3CC(C)CC(C)C3)c(C)o2)cc1 (stereo not given)	none
COc1cc(-c2noc(-c3ccccc3C(=O)NCc3ccco3)n2)cc(OC)c1OC	CYP2C9 inh 50
CC(=O)c1ccc(NC(=O)Nc2ccccc2)cc1	CYP2C9 inh 63.1, CYP2C19 inhib 50.4
CCOC(=O)C1CCCCN1Cc1ccccc1C(F)(F)F (stereo not given)	CYP2C9 inh 52.5, CYP2C19 inhib 95.2 (no result: PostGolgi ctrl, PostGolgi yeast)
N#CCC(=N)N1CCN(c2cccc(Cl)c2)CC1	none
Cc1cc(OCC(=O)NCCCN(C)C)cc(C)c1Br	none
CS(=O)(=O)N(CC(=O)Nc1ccccc1C(=O)N1CCOCC1)c1ccc2c(c1)OCO2	none
Cc1ccccc1C(=O)N1CCc2ccccc2C1	none (no result: CYP2C19 act, CYP2C19 inhib)
CSc1ccc2[nH]c(=O)cc(C)c2c1	none
O=C(COc1cccc2cccnc12)N1CCc2ccccc2C1	CYP2C9 activ 3.2, CYP2C19 inhib 88
CCOC(=O)Cc1csc(NC(=O)C2CCCCC2C(=O)O)n1 (stereo not given)	none
COc1ccc(C2C(C(=O)Nc3cc(C)on3)c3ccccc3C(=O)N2C)cc1OC (stereo not given)	none
CCOCC(=O)Nc1ccc(S(=O)(=O)N2CCOCC2)cc1	none
COc1ccc(N2CCN(C(=O)NC34CC5CC(CC(C5)C3)C4)CC2)cc1	CYP2C9 inh 59, CYP2C19 inhib 63
C=C(C)CSc1nnc(-c2ccc(OC)cc2)n1N	none
COc1ccc2nc(SCC(=O)N(C)C3CCCCC3)c(C#N)cc2c1	none
CSc1nc2ccc3nc(NC(=O)c4ccccc4)sc3c2s1	none
Cc1nnc(SCCn2c(N3CCC(C)CC3)nc3c2c(=O)[nH]c(=O)n3C)s1	none
Cc1ccc(S(=O)(=O)N2CCN(C(=O)CSc3nnc(-c4ccco4)o3)CC2)cc1	CYP2C9 inh 73, CYP2C19 inhib 76
CCOc1cc(CNCc2ccncc2)cc(Br)c1OCc1ccc(F)cc1	CYP2C9 inh 91, CYP2C19 inhib 80
O=C(Nc1ccccc1)c1ccn[nH]1	none
Cc1onc(-c2c(F)cccc2Cl)c1C(=O)NCc1ccccn1	CYP2C19 inhib 55.7
COc1cc(/C=N\NC(=O)c2ccc(Cn3nc([N+](=O)[O-])c(Cl)c3C)o2)ccc1O	CYP2C19 inhib 65.0
Fc1ccc(-c2nnn(Cc3nc4ccccc4s3)n2)cc1	CYP2C19 inhib 89
Clc1cccc(Cl)c1CSc1nnc(/C=C/c2ccccc2)o1	none
Cc1cc(NCCCN2CCOCC2)n2nc(C)c(-c3ccccc3)c2n1	CYP2C9 inh 71
COc1cccc(NS(=O)(=O)CC23CCC(CC2=O)C3(C)C)c1 (stereo not given)	CYP2C19 inhib 59
